Test [1] can be described thus: NCI Yeast Anticancer Drug Screen. Data for the rad50 strain (AID 155).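 Note: 0% = growth of vehicle-only cultures of the same strain.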 Conditions: S. cerevisiae rad50 strain growth inhibition, active compounds read high. The procedure, abridged: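 A DNA repair-deficient yeast mutant serves as the test organism; compound-induced growth inhibition is calculated against vehicle-treated cells.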
Test [2] in a line: NCI Yeast Anticancer Drug Screen. Data for the mec2-1 strain (AID 157). Conditions: S. cerevisiae mec2-1 strain, active compounds read high. The gist of the method: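 Compounds were applied to mec2-1 yeast cells. Their growth was then compared with that of vehicle-treated cultures to give growth inhibition.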
Test [3] is described as follows: NCI Yeast Anticancer Drug Screen. Data for the sgs1 mgt1 strain (AID 161).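 Note: 0% = growth of cultures given vehicle only.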 Conditions: S. cerevisiae sgs1 mgt1 strain, active compounds read high. The procedure, abridged:
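This yeast growth screen uses a strain with defined DNA-repair lesions; compound-treated growth is compared with vehicle-treated growth.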

The nature of test [4]: NCI Yeast Anticancer Drug Screen. Data for the cln2 rad14 strain (AID 165).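 Note: 0% = growth equal to vehicle treated cultures.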 Conditions: S. cerevisiae cln2 rad14 strain, active compounds read high. The procedure, abridged:
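Strain: cln2 rad14 yeast, altered in cell cycle control and DNA damage repair. Read-out: growth inhibition vs vehicle.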

Test [5] in a line: NCI Yeast Anticancer Drug Screen. Data for the bub3 strain (AID 167). To be noted: S. cerevisiae bub3 mutant strain, active compounds read high. The procedure, abridged: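 Inhibition values come from growth of compound-treated mutant yeast normalised to vehicle-treated controls.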
A short description of test [6]: NCI Yeast Anticancer Drug Screen. Data for the mlh1 rad18 strain (AID 175). To be noted: S. cerevisiae mlh1 rad18 strain growth inhibition, active compounds read high. The procedure, abridged: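 A repair-deficient yeast strain is exposed to test compound, and growth is scored relative to vehicle-treated controls.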
[7] abbreviates: at 5.0 µM (retest, dose inferred, filed as 0.5).
Setting [8] is: at 50.0 µM (retest, dose inferred, filed as 5.0).

About 79,000 compounds went through this panel and 15% of them were active in at least one assay; those are over-represented in the sample as a whole. Unmarked numbers belong to inactive results. Calls of active or inactive are those of the source. Cut-off read from the data, not from the text of the source: active = growth inhibition above about 70%; inactive = the rest.

As for `Oc1c(Cl)cc(Cl)cc1C=NCC1CCC(CN=Cc2cc(Cl)cc(Cl)c2O)CC1` (stereo not given), the growth inhibition in test [1] (setting [7]) is 60%; in test [1] (setting [8]) it was 86% (active); in test [1] (at 50.0 µM), 87.5% (active); in test [2] (setting [7]), 41%; in test [2] (setting [8]), 92% (active); in test [2] (at 50.0 µM) it was 91% (active). In addition, the growth inhibition in test [3] (setting [7]) was 67%; in test [3] (setting [8]), 96% (active); in test [3] (at 50.0 µM), 90.3% (active); in test [4] (setting [7]), 39%; in test [4] (setting [8]), 58%; in test [4] (at 50.0 µM) it was 80.1% (active). The growth inhibition in test [5] (setting [7]) is 73% (active); in test [5] (setting [8]), 94% (active); in test [5] (at 50.0 µM), 88.4% (active); in test [6] (setting [7]), 72% (active); in test [6] (setting [8]), 97% (active); in test [6] (at 50.0 µM), 85.8% (active).
Consider `N=C(N)Sc1cccc[n+]1[O-]`, for which the growth inhibition was 99% (active) in test [1] (setting [7]); 99% (active) in test [1] (setting [8]); 98.8% (active) in test [1] (at 50.0 µM); 99% (active) in test [2] (setting [7]); 99% (active) in test [2] (setting [8]); 98.9% (active) in test [2] (at 50.0 µM). Besides, the growth inhibition in test [3] (setting [7]) was 100% (active); in test [3] (setting [8]) it was 99% (active); in test [3] (at 50.0 µM), 98.2% (active); in test [4] (setting [7]), 98% (active); in test [4] (setting [8]) it was 98% (active); in test [4] (at 50.0 µM) it was 97.4% (active). For the same molecule, the growth inhibition was 100% (active) in test [5] (setting [7]); 99% (active) in test [5] (setting [8]); 99% (active) in test [5] (at 50.0 µM); 99% (active) in test [6] (setting [7]); 99% (active) in test [6] (setting [8]); 98.2% (active) in test [6] (at 50.0 µM).
With `CC(C)=C1C=C2CC[C@@H]3[C@](C)(CCC[C@@]3(C)C(=O)O)[C@H]2CC1`, the growth inhibition in test [1] (setting [7]) was -1%; in test [1] (setting [8]), 93% (active); in test [1] (at 50.0 µM), 88.3% (active); in test [2] (setting [7]), 3%; in test [2] (setting [8]), 95% (active); in test [2] (at 50.0 µM) it was 90.2% (active). In addition, the growth inhibition in test [3] (setting [7]) was 2%; in test [3] (setting [8]), 95% (active); in test [3] (at 50.0 µM), 91% (active); in test [4] (setting [7]), -4%; in test [4] (setting [8]) it was 91% (active); in test [4] (at 50.0 µM), 90.3% (active). Besides, the growth inhibition is -1% in test [5] (setting [7]); 94% (active) in test [5] (setting [8]); 85.8% (active) in test [5] (at 50.0 µM); 0% in test [6] (setting [7]); 94% (active) in test [6] (setting [8]); 88.5% (active) in test [6] (at 50.0 µM).
With `Cc1oc2c(C)c3oc(=O)cc(C)c3cc2c1CCl`, the growth inhibition in test [1] (setting [7]) is 27%; in test [1] (setting [8]), 94% (active); in test [1] (at 50.0 µM), 54.4%; in test [2] (setting [7]), 32%; in test [2] (setting [8]), 97% (active); in test [2] (at 50.0 µM) it was 75.5% (active). Further, the growth inhibition is 27% in test [3] (setting [7]); 95% (active) in test [3] (setting [8]); 87% (active) in test [3] (at 50.0 µM); 19% in test [4] (setting [7]); 89% (active) in test [4] (setting [8]); 67.5% in test [4] (at 50.0 µM). The growth inhibition in test [5] (setting [7]) is 41%; in test [5] (setting [8]), 97% (active); in test [5] (at 50.0 µM), 84.1% (active); in test [6] (setting [7]), 47%; in test [6] (setting [8]), 96% (active); in test [6] (at 50.0 µM), 90.7% (active).
Turning to `C=CCO/N=C/c1cc(NC(=S)c2ccoc2C)ccc1Cl`, the growth inhibition in test [1] (setting [7]) is 13%; in test [1] (setting [8]) it was 86% (active); in test [1] (at 50.0 µM), 83.9% (active); in test [2] (setting [7]), 6%; in test [2] (setting [8]), 86% (active); in test [2] (at 50.0 µM), 85.5% (active). Besides, the growth inhibition in test [3] (setting [7]) is 1%; in test [3] (setting [8]) it was 85% (active); in test [3] (at 50.0 µM), 83.2% (active); in test [4] (setting [7]), -11%; in test [4] (setting [8]), 80% (active); in test [4] (at 50.0 µM), 84.3% (active). Also, the growth inhibition was -4% in test [5] (setting [7]); 90% (active) in test [5] (setting [8]); 80.4% (active) in test [5] (at 50.0 µM); 4% in test [6] (setting [7]); 91% (active) in test [6] (setting [8]); 76.7% (active) in test [6] (at 50.0 µM).
In the case of `COc1cc2c(c(OC)c1OC)-c1ccc(NCc3ccccc3)c(=O)cc1[C@@H](NC(C)=O)CC2`, the growth inhibition in test [1] (setting [7]) was 17%; in test [1] (setting [8]), 96% (active); in test [1] (at 50.0 µM), 49%; in test [2] (setting [7]), 9%; in test [2] (setting [8]) it was 89% (active); in test [2] (at 50.0 µM), 80.8% (active). Also, the growth inhibition in test [3] (setting [7]) is 16%; in test [3] (setting [8]), 98% (active); in test [3] (at 50.0 µM) it was 68.3%; in test [4] (setting [7]) it was 18%; in test [4] (setting [8]) it was 98% (active); in test [4] (at 50.0 µM), 73.7% (active). In addition, the growth inhibition was 14% in test [5] (setting [7]); 88% (active) in test [5] (setting [8]); 68.3% in test [5] (at 50.0 µM); 16% in test [6] (setting [7]); 97% (active) in test [6] (setting [8]); -53.5% in test [6] (at 50.0 µM).
Take `C/C(=N/NC(N)=S)c1ccc(C)cc1`: the growth inhibition in test [1] (setting [7]) was -4%; in test [1] (setting [8]), 40%; in test [1] (at 50.0 µM), 69%; in test [2] (setting [7]), -4%; in test [2] (setting [8]), 6%; in test [2] (at 50.0 µM), 3.5%. The growth inhibition in test [3] (setting [7]) was -5%; in test [3] (setting [8]), 2%; in test [3] (at 50.0 µM), 40.2%; in test [4] (setting [7]), -11%; in test [4] (setting [8]) it was -22%; in test [4] (at 50.0 µM), 2.3%. The growth inhibition in test [5] (setting [7]) was -13%; in test [5] (setting [8]) it was -8%; in test [5] (at 50.0 µM), 45%; in test [6] (setting [7]) it was -4%; in test [6] (setting [8]), 20%; in test [6] (at 50.0 µM), 66.1%.
For the molecule `O=Cc1ccc(-c2ccc(-c3ccc(CO)s3)o2)s1`, the growth inhibition in test [1] (setting [7]) was 20%; in test [1] (setting [8]), 62%; in test [1] (at 50.0 µM) it was 17.2%; in test [2] (setting [7]), 11%; in test [2] (setting [8]) it was 45%; in test [2] (at 50.0 µM) it was 4.65%. Also, the growth inhibition in test [3] (setting [7]) was 5%; in test [3] (setting [8]), 77% (active); in test [3] (at 50.0 µM) it was 44.5%; in test [4] (setting [7]) it was 3%; in test [4] (setting [8]), 33%; in test [4] (at 50.0 µM), -8.55%. For the same molecule, the growth inhibition is 21% in test [5] (setting [7]); 53% in test [5] (setting [8]); 16.5% in test [5] (at 50.0 µM); 20% in test [6] (setting [7]); 84% (active) in test [6] (setting [8]); 65.3% in test [6] (at 50.0 µM).
On to `OC(c1cc(C23CC4CC(CC(C4)C2)C3)nc2c(Cl)cc(Cl)cc12)C1CCCCN1` (stereo not given), for which the growth inhibition in test [1] (setting [7]) is 99% (active); in test [1] (setting [8]), 98% (active); in test [1] (at 50.0 µM), 98.7% (active); in test [2] (setting [7]) it was 99% (active); in test [2] (setting [8]), 99% (active); in test [2] (at 50.0 µM) it was 98.8% (active). Moreover, the growth inhibition was 99% (active) in test [3] (setting [7]); 99% (active) in test [3] (setting [8]); 68.9% in test [3] (at 50.0 µM); 99% (active) in test [4] (setting [7]); 98% (active) in test [4] (setting [8]); 99.1% (active) in test [4] (at 50.0 µM). Further, the growth inhibition is 99% (active) in test [5] (setting [7]); 98% (active) in test [5] (setting [8]); 98.5% (active) in test [5] (at 50.0 µM); 99% (active) in test [6] (setting [7]); 98% (active) in test [6] (setting [8]); 98.8% (active) in test [6] (at 50.0 µM).
As to `CN(C)CC(C)(CN(C)C)C(=O)/C=C/c1c(Cl)cccc1Cl`, the growth inhibition was 5% in test [1] (setting [7]); 84% (active) in test [1] (setting [8]); 85% (active) in test [1] (at 50.0 µM); -2% in test [2] (setting [7]); 73% (active) in test [2] (setting [8]); 93.7% (active) in test [2] (at 50.0 µM). The growth inhibition in test [3] (setting [7]) is 1%; in test [3] (setting [8]), 93% (active); in test [3] (at 50.0 µM) it was 77.4% (active); in test [4] (setting [7]), 3%; in test [4] (setting [8]), 56%; in test [4] (at 50.0 µM), 18.9%. For the same molecule, the growth inhibition in test [5] (setting [7]) is 4%; in test [5] (setting [8]), 87% (active); in test [5] (at 50.0 µM) it was 81% (active); in test [6] (setting [7]) it was 7%; in test [6] (setting [8]) it was 93% (active); in test [6] (at 50.0 µM), 91.5% (active).
